AID504770: E. coli YBA685 growth inhibition, screen for V. cholerae RctB inhibitors; E. coli YBA685 rctB-dependent plasmid, OD600 growth, 3 h; stronger effect = lower value; z-score (concentration not given with the values); 0.27% of 130,000 active; in the data active = z-score below about -2, passing the limit was not always enough
Ba CapD inh: CapD enzyme inhibition | purified CapD enzyme, fluorescence intensity read-out; stronger effect = lower value | 0.23% of 140,000 active | z-score (no concentration beside the values); in the data active = z-score mostly below about -2.9, no sharp cut-off; inactive = mostly above about -1.9
Numbers without * were called inactive; . = no result given. Compounds with a hit are over-represented: about 0.36% of the library has one in this group of screens.

SMILES	AID504770	Ba CapD inh
COc1ccc(NC(=O)C(C)NC(=O)c2ccco2)cc1NS(=O)(=O)c1ccc(F)cc1 (configuration not stated)	0.15	.
CC1(C)Cc2ccccc2C(=NCCC(=O)O)N1	-0.8	.
O=C(/C=C/c1ccco1)C1(O)CCCCC1	0.15	-5.6*
CCn1c(SCC(=O)c2ccccc2)nnc1-c1ccco1	-0.55	.
Cc1[nH][nH]c(=O)c1N=Nc1ccc(S(=O)(=O)N2CCCCC2)cc1	-0.3	.
CCOC(=O)C1C(=O)C=C(c2ccco2)CC1c1ccc(F)cc1 (configuration not stated)	-0.8	-0.38
CC(C)Oc1cccc(C(=O)NC(C)(C)C)c1	1.4	-0.18
Fc1ccccc1C1N(Cc2ccccc2)CCN1Cc1ccccc1	.	-0.3
O=S(=O)(NC1=NCCS1)c1ccc(N=NN2CCCCC2)cc1	-1.3	.
CCC(=O)/C(C)=C/c1ccco1	0.8	-0.79
CS(=O)(=O)Nc1csc(C(F)(F)F)c1-c1ccccc1	-0.5	-0.57
O=C1CC(c2nnc(-c3ccccc3)o2)CN1c1ccccc1 (configuration not stated)	-0.4	-0.18
CN1/C(=C\C=Nc2ccc(C(=O)O)cc2)C(C)(C)c2ccccc21	0.6	-3.2*
CCOC(=O)c1cnc(N2CCc3ccccc3C2)nc1N	-0.75	-3.9*
CC1=NN(c2cc(S(=O)(=O)O)c3cccc(S(=O)(=O)O)c3c2)C(=O)C1	.	-5.7*
COc1ccc(C2=NN(C(=O)c3cccs3)C(c3cccc(OC)c3OC)C2)cc1OC (configuration not stated)	.	1.4
COC(=O)c1ccc(N=Nc2sc3ccccc3c2O)cc1	0.6	0.73
Cc1cc(N2CCN(c3ccccn3)CC2)n2ncnc2n1	-0.55	-0.31
C1=CSC(=C2SC=CS2)S1	-3.6*	.
O=C(Cc1ccccc1)c1cc(O)c(O)cc1O	-0.45	-7.6*
COC(=O)CN1C(=S)N(C)C(=O)/C1=C/c1ccco1	-0.85	-4.1*
CN1CCN(S(=O)(=O)c2ccc(Br)cc2)CC1	-1.3	-0.23
COc1ccc(N2C(=O)c3ccccc3NC2c2cc(OC)c(OC)c(OC)c2)cc1 (configuration not stated)	.	5.4
COC(=O)C(CC(C)C)NC(=O)c1ccc(S(C)(=O)=O)cc1 (configuration not stated)	-1.4	.
N=C1S/C(=C/c2ccc(-c3cccc(C(=O)O)c3)o2)C(=O)N1c1nonc1N	.	-6.1*
SMILES	AID504770	Ba CapD inh
CSc1sc(-c2ccn[nH]2)c(-c2ccccc2)c1C#N	.	1.6
CC(=O)Oc1ccc(N2C(=O)C3C4C=CC(O4)C3C2=O)cc1 (configuration not stated)	1.1	-0.85
COc1ccc(Cl)cc1-n1c(C)nc2cc(C(=O)NCC(OC)OC)ccc21	-0.35	8.4
O=S1(=O)CCC(NC(=S)Nc2ccccn2)C1 (configuration not stated)	1.1	0.43
CC(C)(C)c1ccc(OC(F)(F)C(=O)Nc2cc(Cl)cc(Cl)c2)cc1	.	0.32
CCc1ccccc1N(C)S(=O)(=O)c1c(C)noc1/C=C/N1CCOCC1	-0.5	-3.4
O=c1cccc2n1CC1CC2CN(c2nc(N3CCCC3)nc(N3CCCC3)n2)C1 (configuration not stated)	.	1.7
Nc1nc(SCC(=O)c2ccc(Cl)cc2)n[nH]1	-2.6*	-0.34
Cc1ccccc1N1CCN(C(=O)c2c(C)oc3cc4c(C(=O)N5CCN(c6ccccc6C)CC5)c(C)oc4cc23)CC1	-3.3*	-0.59
CN(C)c1nc(-c2ccccc2)c(CC(=O)O)s1	0	.
Cc1nc(SCC(=O)Nc2ccc(S(=O)(=O)N3CCOCC3)cc2)n(C2CCCCC2)c1C	-0.15	.
COc1ccc(OC)c(NC(=O)c2cc3ccc(OC)cc3oc2=Nc2ccc(C(=O)O)cc2)c1	.	0.07
O=C(NN1S(=O)(=O)c2ccccc2S1(=O)=O)c1ccco1	.	-5.7*
CN(C)C(=O)CSc1nc2ccccc2o1	-0.4	0.09
O=C(NCc1ccco1)NCC(F)(F)F	-0.45	-0.39
C/C(=N/NC(=O)c1c(N)no[n+]1[O-])c1cccs1	-0.2	.
CC(C(=O)N1c2ccccc2CC1C)N(C)CCOc1ccc(Cl)cc1 (configuration not stated)	-0.45	.
CCc1c(C)nc(N)nc1N1NC1=S	-0.05	-1
Cc1ccc(S(=O)(=O)Nc2ccc(N=NN3CCCCC3)cc2)cc1	-6.8*	.
CN(C)/N=C/c1ccc(/C=N/N(C)C)o1	0.05	.
CC(=O)Nc1ccc(N/C=C/C(=O)c2ccco2)cc1	1.9	-5.8*
CN(Cc1cccc(Cl)c1)Cc1cc2c(cc1O)CCC2	0.25	.
Oc1ccc(/C=N/N2CCOCC2)cc1	-0.2	.
Cc1cccc(/C=N/NC(=O)c2ccccn2)c1O	-2.3*	.
CCSc1nc2ccccc2s1	1.2	0.8
SMILES	AID504770	Ba CapD inh
Cc1ccc(C)n1-c1ccccc1C(=O)O	1.2	-1
N=C1/C(=C\c2ccc(-c3cccc(C(=O)O)c3)o2)C(=O)N=C2SC(N3CCCCC3)=NN12	-0.35	-3.8*
CCC(Sc1nc2cc3c(cc2c(=O)n1Cc1ccc(OC)cc1)OCO3)C(=O)N1CCCC1 (configuration not stated)	0.05	0.21
N#CCC(=O)c1ccccc1	0.4	-0.47
COc1ccc(CCNC(=O)c2sc3nc(C)nc(N4CCN(c5ccccn5)CC4)c3c2C)cc1OC	.	0.12
N=C1S/C(=C\c2ccc(-c3ccccc3F)o2)C(=O)N1c1nccs1	.	-1.1
Nc1nnc(N2CCCCC2)s1	-0.95	-0.38
N#Cc1ccc(CSc2nc3ncccc3c(=O)n2Cc2ccccc2)cc1	-0.35	-6.5*
Cc1ccc(SC#N)c(N)n1	-2.5*	-0.93
O=c1c(N2CCC3(CC2)OCCO3)csc2ccccc12	-1.1	-1.7
C=CCN1C(=O)/C(=C/c2ccco2)C(=O)NC1=S	-0.4	-4.7*
COc1ccc(N(CC(=O)c2cc(C)n(C)c2C)S(=O)(=O)c2ccc3c(c2)OCCO3)cc1	-0.3	.
Cc1nnc(C)n1/N=C/C=C\c1ccco1	2.1	-4.4*
O=C(COC(=O)c1ccc(S(=O)(=O)N2CCCCC2)cc1)c1ccccc1	0.6	-0.29
O=C1c2ccccc2-c2onc3ccc(Oc4c(F)c(F)c(F)c(F)c4F)c1c23	-2.2*	.
CC1CCCN(S(=O)(=O)c2ccc(NC(=O)CSc3nc4ccccc4o3)cc2)C1 (configuration not stated)	0.1	.
O=C1NC(=S)N(c2ccccc2)C(=O)/C1=C\c1ccoc1	-0.75	-5.7*
Cc1nccn1CC(O)Cn1c2ccc(Br)cc2c2cc(Br)ccc21 (configuration not stated)	2.1	-0.005
COC(CN(C)C(=O)c1ccc2c(c1)NC(=O)c1ccccc1S2)OC	-1.2	-6*
O=C(NN1S(=O)(=O)c2ccccc2S1(=O)=O)c1ccc(Br)cc1	-0.1	0.28
Cc1c(C(=O)NNc2ncnc3sc4c(c23)CCCC4)oc2ccccc12	-4.2*	.
Cc1cc(C)c2c(/N=N/N3CCCCCC3)[nH]nc2n1	-4*	-0.24
CC(C)CN(CC(C)C)c1ncnc2c1cnn2-c1ccccc1	0.3	0.08
Cc1ccc(NC(=O)C2(NS(=O)(=O)c3cccc4cccnc34)CCCCC2)cc1	1.7	-1.2
COC(=O)c1ccc(NC(=O)c2ccccc2C)cc1OC	-0.65	-0.17
SMILES	AID504770	Ba CapD inh
COc1ccc2c(c1)C1(NNc3ccccc3O1)C(=O)N2 (configuration not stated)	-11*	.
O=C(NCCO)Nc1c[nH]c2c(Cl)cccc2c1=O	0.5	.
O=C1CCCc2nc(N3CCCCC3)sc21	-0.3	-4.3*
O=C(NNC(=O)c1cc(-c2ccccc2)nc2ccccc12)OCc1cccc(Oc2ccccc2)c1	.	3.2
Cc1cccc(S(=O)(=O)N2CCCC(C)(C)C2)c1	.	0.32
CC(=O)N1CCc2ccc(NC3CCN(C)CC3)cc21	.	-0.47

Assay outcomes deposited in PubChem by ICCB-Longwood Screening Facility, Harvard Medical School.
